Experimental data from PubChem BioAssay (Tox21).
Where “and” joins values, the source holds several entries; their conditions need not be identical. Equal entries are not always repeated. Results filed as inconclusive are left out. A call without a number means that no potency is given here. A number with no mark means an inactive call. Calls of active or inactive are those of the source. Unless noted, calls come from the whole dose curve; as a rule, active = well fitted curve in the direction sought with a large enough effect in the repeat runs; inconclusive = weak or mixed curves; inactive = no such curve, though single readings can be large; an effect the other way counts as inactive or inconclusive.

What was measured:
[1] = qHTS assay to identify small molecule antagonists of the estrogen related receptor (ERR) signaling pathway from Tox21 library - cell viability counter screen (AID 1224834); note: nearly all actives have a fitted effect of over 30% in size
Summary of the method: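 Seeded ERR cells were rested 6 h at 37 C/5% CO2 before compounds, positive and negative controls or DMSO were added. Incubation continued for 17.5 h, and viability was then quantified by CellTiter-Fluor fluorescence.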

[2] = qHTS assay to identify small molecule agonists of the constitutive androstane receptor (CAR) signaling pathway - cell viability counter screen (AID 1224836); note: nearly all actives have a fitted effect of over 45% in size
Summary of the method: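 Fluorescence from CellTiter-Fluor indicates live cells after 23 h exposure. The human hepatoma line expresses hCAR and a CYP2B6-2.2kb reporter. Incubation medium contains 0.75 uM PK11195 (final).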

[3] = qHTS assay to identify small molecule antagonists of the constitutive androstane receptor (CAR) signaling pathway - cell viability counter screen (AID 1224837); note: nearly all actives have a fitted effect of over 45% in size
Summary of the method: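 To flag cytotoxic false antagonists, HepG2 hCAR/CYP2B6-2.2kb cells were treated 23 hr with 15-concentration compound series and 50 nM CITCO at 37 C/5% CO2; CellTiter-Fluor fluorescence was the measured end point.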

[4] = biological target: Luciferin 4-monooxygenase (Photinus pyralis) (UniProt P08659); assay: qHTS assay to identify small molecule inhibitors of firefly luciferase (AID 1224835); note: nearly all actives have a fitted effect of over 25% in size
Sequence of Luciferin 4-monooxygenase (Photinus pyralis) (P08659 whole entry, looked up): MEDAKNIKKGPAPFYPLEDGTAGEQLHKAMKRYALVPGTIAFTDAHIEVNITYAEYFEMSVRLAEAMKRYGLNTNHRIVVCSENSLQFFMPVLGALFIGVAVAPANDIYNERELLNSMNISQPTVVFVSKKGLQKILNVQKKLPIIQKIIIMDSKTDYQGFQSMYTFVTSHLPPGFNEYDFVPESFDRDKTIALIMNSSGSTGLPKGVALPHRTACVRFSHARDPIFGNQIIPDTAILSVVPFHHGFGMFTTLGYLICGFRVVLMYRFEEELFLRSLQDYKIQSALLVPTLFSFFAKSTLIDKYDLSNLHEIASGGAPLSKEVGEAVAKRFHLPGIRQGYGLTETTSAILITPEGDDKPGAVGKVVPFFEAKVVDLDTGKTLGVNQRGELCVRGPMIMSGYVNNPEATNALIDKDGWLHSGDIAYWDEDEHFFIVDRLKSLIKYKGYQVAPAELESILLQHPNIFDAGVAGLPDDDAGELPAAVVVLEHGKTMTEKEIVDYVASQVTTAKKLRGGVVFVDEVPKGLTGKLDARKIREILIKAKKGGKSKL
Summary of the method: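 Biochemical qHTS: compounds run as interplate titrations against purified firefly enzyme, with D-luciferin and ATP each at its KM concentration. Light output recorded by CCD imaging.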

[5] = biological target: Nuclear receptor subfamily 1 group I member 3 (Homo sapiens) (UniProt Q14994); assay: qHTS assay to identify small molecule antagonists of the constitutive androstane receptor (CAR) signaling pathway (AID 1224838);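 note: HepG2 cells stably expressing hCAR with CYP2B6 luciferase reporter stimulated by CITCO; nearly all actives have a fitted effect of over 40% in size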
Sequence of Nuclear receptor subfamily 1 group I member 3 (Homo sapiens) (Q14994 whole entry, looked up): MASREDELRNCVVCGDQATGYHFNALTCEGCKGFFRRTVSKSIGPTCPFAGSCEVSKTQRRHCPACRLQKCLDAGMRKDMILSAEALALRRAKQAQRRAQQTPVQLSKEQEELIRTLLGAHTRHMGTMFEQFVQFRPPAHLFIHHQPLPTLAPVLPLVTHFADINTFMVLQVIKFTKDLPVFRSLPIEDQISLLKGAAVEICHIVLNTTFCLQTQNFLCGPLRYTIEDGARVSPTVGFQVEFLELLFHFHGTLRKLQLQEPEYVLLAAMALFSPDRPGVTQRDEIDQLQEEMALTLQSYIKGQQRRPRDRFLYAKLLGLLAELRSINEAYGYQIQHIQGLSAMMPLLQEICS
Summary of the method: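 Human hepatoma HepG2 cells expressing hCAR and a CYP2B6 promoter (2.2 kb) luciferase construct; compound titration (15 points) with 50 nM CITCO final, 24 h at 37 C/5% CO2; luminescence via ONE-Glo after 30 min at room temperature.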

[6] = biological target: Thyrotropin receptor (Homo sapiens) (UniProt P16473); assay: qHTS assay to identify small molecule agonists of the thyroid stimulating hormone receptor (TSHR) signaling pathway (AID 1224843; calls by dose curve; note: nearly all actives have a fitted effect of over 45% in size)
Sequence of Thyrotropin receptor (Homo sapiens) (P16473 whole entry, looked up): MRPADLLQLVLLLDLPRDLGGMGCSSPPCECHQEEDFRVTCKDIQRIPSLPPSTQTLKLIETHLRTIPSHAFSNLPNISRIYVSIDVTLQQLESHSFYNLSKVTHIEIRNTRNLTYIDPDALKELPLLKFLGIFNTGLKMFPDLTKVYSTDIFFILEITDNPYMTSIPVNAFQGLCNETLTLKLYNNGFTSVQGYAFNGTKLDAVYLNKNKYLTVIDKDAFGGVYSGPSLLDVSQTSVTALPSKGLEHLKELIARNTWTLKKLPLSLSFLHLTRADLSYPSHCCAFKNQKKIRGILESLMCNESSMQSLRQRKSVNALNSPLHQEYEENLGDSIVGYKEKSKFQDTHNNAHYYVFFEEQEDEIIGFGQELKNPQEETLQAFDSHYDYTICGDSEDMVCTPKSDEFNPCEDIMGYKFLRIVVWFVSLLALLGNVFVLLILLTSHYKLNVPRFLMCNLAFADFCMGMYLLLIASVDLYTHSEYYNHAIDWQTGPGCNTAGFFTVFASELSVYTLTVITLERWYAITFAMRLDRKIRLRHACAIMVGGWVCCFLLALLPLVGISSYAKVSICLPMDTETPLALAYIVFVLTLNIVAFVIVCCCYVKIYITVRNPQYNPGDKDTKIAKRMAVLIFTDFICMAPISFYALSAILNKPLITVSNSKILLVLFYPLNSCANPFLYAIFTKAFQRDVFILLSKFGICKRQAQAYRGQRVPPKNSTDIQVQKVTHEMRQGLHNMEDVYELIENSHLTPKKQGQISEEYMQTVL
Summary of the method: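 Agonist-mode screen: TSHR HEK293 cells received test chemicals for half an hour at room temperature, then HTRF cAMP detection reagents for one hour prior to fluorescence measurement. Each chemical ran as a 15-concentration series, triplicated.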

[7] = qHTS assay to identify small molecule antagonists of the estrogen related receptor signaling pathway with the pleiotropic PPARgamma coactivator (PGC) from Tox21 10K library - cell viability counter screen (AID 1224840; active = well fitted cell-killing curve with a large enough effect in the repeat runs, not every such curve was filed as active; note: nearly all actives have a fitted effect of over 40% in size)
Summary of the method: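 Seeded PGC/ERR cells (2,000/well, 6 h, 37 C/5% CO2) get compound by pin tool; 17.5 h incubation at 37 C; CellTiter-Fluor added, 30 min, fluorescence measured.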

[8] = biological target: Nuclear receptor subfamily 1 group I member 3 (Homo sapiens) (UniProt Q14994); assay: qHTS assay to identify small molecule agonists of the constitutive androstane receptor (CAR) signaling pathway (AID 1224839); note: nearly all actives have a fitted effect of over 15% in size
Summary of the method: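 Stable hCAR/CYP2B6-2.2kb HepG2 line in DMEM with 10% FBS; compounds (15 concentrations) and 0.75 uM PK11195 final, 24 h at 37 C/5% CO2, then ONE-Glo luminescence after 30 min.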

[9] = qHTS assay to identify small molecule antagonists of the estrogen related receptor signaling pathway with the pleiotropic PPARgamma coactivator (PGC) from Tox21 10K library (AID 1224841; call rule not given here; note: actives are mostly falling curves and most rising ones were filed inactive; nearly all actives have a fitted effect of over 50% in size; for activity, negative = inhibition: series mostly up to about 92 µM)
Summary of the method: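 Test chemicals dissolved in DMSO were applied to pre-incubated (6 h) PGC/ERR cells at 2,000 cells/well for an 18 h, 37 C treatment; reporter luminescence was then read using One-Glo.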

[10] = qHTS assay to identify small molecule agonists of the estrogen related receptor signaling pathway with the pleiotropic PPARgamma coactivator (PGC) from Tox21 10K library (AID 1224842); note: nearly all actives have a fitted effect of over 15% in size
Summary of the method: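 PGC/ERR reporter cell line, 2,000 cells per well, incubated 6 h at 37 C before 23 nL compound in DMSO was added. After 18 h at 37 C, One-Glo luminescence read following 30 min at room temperature.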
Potency is the fitted concentration of half-maximal effect.

CC(=O)[O-].CC(=O)[O-].CC(=O)[O-].[Cr+3]
Potency [1]: inactive
Potency [2]: inactive
Potency [3]: inactive

c1cc[n+]2c(c1)-c1cccc[n+]1CC2
Potency [1]: inactive
Potency [4]: inactive
Potency [5]: inactive
Potency [6]: inactive

CC(=O)[O-].CC(=O)[O-].O.O.O.[Pb+2]
Potency [1]: inactive
Potency [2]: inactive
Potency [3]: inactive
Potency [7]: inactive

CSSC
Potency [1]: inactive
Potency [4]: inactive
Potency [5]: 22 µM (active)
Potency [8]: inactive
Potency [9]: inactive
Potency [10]: inactive
Potency [6]: inactive

CN
Potency [1]: inactive
Potency [2]: inactive
Potency [3]: inactive
Potency [5]: inactive
Potency [8]: inactive
Potency [7]: inactive
Potency [6]: inactive

O=NN(CCO)CCO
Potency [1]: inactive
Potency [2]: inactive
Potency [3]: inactive
Potency [7]: inactive
Potency [9]: inactive
Potency [10]: inactive
Potency [6]: inactive

ClSC(Cl)(Cl)Cl
Potency [1]: inactive
Potency [2]: inactive
Potency [3]: inactive
Potency [5]: inactive
Potency [8]: inactive
Potency [9]: inactive
Potency [10]: inactive
Potency [6]: inactive

[Cl-].[Cl-].[Cl-].[Yb+3]
Potency [1]: inactive
Potency [2]: inactive
Potency [3]: inactive
Potency [7]: inactive

C=CCOC(=O)c1ccccc1N
Potency [1]: inactive
Potency [2]: inactive
Potency [7]: inactive
Potency [9]: inactive
Potency [10]: inactive
Potency [6]: inactive

COP(=S)(OC)Oc1nc(Cl)c(Cl)cc1Cl
Potency [1]: inactive
Potency [2]: inactive
Potency [3]: inactive
Potency [7]: inactive
Potency [9]: inactive
Potency [10]: inactive
Potency [6]: inactive

O=S(=O)(NS(=O)(=O)C(F)(F)F)C(F)(F)F
Potency [1]: 43.1 µM (active)
Potency [2]: 24.3 µM (active)
Potency [3]: 30.5 µM (active)
Potency [7]: inactive

Brc1cccc(-c2ccccc2)c1
Potency [1]: inactive
Potency [2]: inactive
Potency [3]: inactive
Potency [5]: inactive
Potency [8]: inactive
Potency [7]: inactive
Potency [9]: inactive
Potency [10]: inactive

O.O.O.O.O.O.O=S(=O)([O-])[O-].[Ni+2]
Potency [1]: inactive
Potency [2]: inactive
Potency [3]: inactive
Potency [7]: inactive

BrCC(Br)(Br)Br
Potency [1]: inactive
Potency [2]: inactive
Potency [3]: inactive
Potency [5]: inactive
Potency [8]: inactive
Potency [7]: inactive
Potency [9]: inactive
Potency [10]: inactive

CCC[CH2][Sn]([CH2]CCC)([CH2]CCC)[O][Sn]([CH2]CCC)([CH2]CCC)[CH2]CCC
Potency [1]: 1.06 µM (active)
Potency [2]: 0.752 µM (active)
Potency [3]: 0.947 µM (active)
Potency [7]: 0.533 µM (active)
activity, negative = inhibition [9]: 332% [at 8.39 µM]

c1ccc2c(c1)cc1ccc3cccc4ccc2c1c34
Potency [1]: inactive
Potency [4]: 10.2 µM (active)
Potency [9]: inactive
Potency [10]: 22.1 µM (active)
Potency [6]: inactive

CC(=O)O.CC(=O)O.CC(=O)O.CC(=O)O.CC(=O)O.CC(=O)O.CC(=O)O.O.O.[Cr].[Cr].[Cr]
Potency [1]: inactive
Potency [2]: inactive
Potency [7]: inactive

O.O.O.O=C([O-])[C@H]([O-])[C@@H]([O-])C(=O)[O-].O=C([O-])[C@H]([O-])[C@@H]([O-])C(=O)[O-].[K+].[K+].[Sb+3].[Sb+3]
Potency [1]: 17.3 µM (active)
Potency [4]: inactive
Potency [7]: 19.4 µM (active)

CCCCn1cc[n+](C)c1 (tested in a mixture with another compound)
Potency [1]: inactive
Potency [2]: inactive
Potency [3]: inactive
Potency [7]: inactive

O=[N+]([O-])[O-].[Tl+]
Potency [2]: inactive
Potency [7]: inactive
Potency [6]: inactive

COP(=S)(OC)Oc1ccc([N+](=O)[O-])c(C)c1
Potency [2]: inactive
Potency [3]: inactive
Potency [5]: inactive
Potency [10]: inactive
Potency [6]: inactive

CCc1cccc(C)c1N(C(=O)CCl)[C@@H](C)COC
Potency [4]: inactive
Potency [2]: inactive
Potency [3]: inactive
Potency [8]: 19.3 µM (active)
Potency [9]: 30.6 µM (active)
Potency [10]: inactive
Potency [6]: 34.4 µM (active)

C#CCC1=C(C)C(OC(=O)C2C(C=C(C)C)C2(C)C)CC1=O (centres undefined)
Potency [4]: inactive
Potency [2]: inactive
Potency [3]: inactive
Potency [8]: 60.7 µM (active)
Potency [10]: inactive
Potency [6]: 60.7 µM (active)

CCO/N=C(\CC)C1=C(O)CC(c2c(C)cc(C)cc2C)CC1=O (centres undefined)
Potency [4]: inactive
Potency [2]: inactive
Potency [3]: inactive
Potency [5]: inactive
Potency [8]: inactive
Potency [7]: inactive

Clc1ccc(C(c2ccc(Cl)cc2)C(Cl)Cl)cc1
Potency [4]: inactive
Potency [2]: inactive
Potency [5]: inactive
Potency [8]: 49.3 µM (active) and 21.7 µM (active)
Potency [7]: inactive
Potency [9]: inactive
Potency [10]: inactive
Potency [6]: inactive

O=C(NC(=O)c1c(F)cccc1F)Nc1ccc(Oc2ccc(C(F)(F)F)cc2Cl)cc1F
Potency [4]: inactive
Potency [2]: inactive
Potency [7]: inactive

Oc1cc(Cl)c(Cl)c(Cl)c1Cl
Potency [9]: 21.2 µM (active)
Potency [10]: inactive
Potency [6]: inactive

CCOP(=S)(NC(C)C)Oc1ccccc1C(=O)OC(C)C (centres undefined)
Potency [4]: inactive
Potency [2]: inactive
Potency [3]: inactive
Potency [8]: 7.7 µM (active)
Potency [9]: 30.6 µM (active)
Potency [10]: inactive
Potency [6]: inactive

COc1ccc(Cc2nccc3cc(OC)c(OC)cc23)cc1OC
Potency [2]: inactive
Potency [8]: 15 µM (active)
Potency [7]: inactive
Potency [6]: 9.44 µM (active)

CC(C)(C)c1ccc(OP(=O)(Oc2ccccc2)Oc2ccccc2)cc1
Potency [4]: inactive
Potency [2]: inactive
Potency [3]: inactive
Potency [8]: 48.9 µM (active)
Potency [9]: 7.74 µM (active)
Potency [10]: inactive
